{
  "source": "PubChem BioAssay (Tox21)",
  "note": "Several values for one entry are separate records, joined by “and”; a condition that tells them apart may be missing. Equal values may be shown once. Records with an inconclusive call do not appear. Entries that show only a call come without a potency. Unmarked numbers belong to inactive results. Activity calls are given as the source filed them. Calls follow the shape of the dose curve; as a rule, active = well fitted cell-killing curve with a large enough effect in the repeat runs; inconclusive = weak or mixed curves, or effect the other way; inactive = no such curve, though single readings can be large or run the other way. Potency is read from the fitted curve at half-maximal effect.",
  "data": [
    {"test": "qHTS assay for identifying genotoxic compounds that show differential cytotoxicity against isogenic chicken DT40 cell lines with known DNA damage response pathways - wild type cell line (AID 743012); also: nearly all actives have a fitted effect of over 60% in size", "details": "DT40 wild type chicken cells viability, CellTiter-Glo, 40 h; series mostly up to 68.4 µM", "description": "U.S. Tox21 Program National Center for Advancing Translational Sciences [NCATS] NIH Chemical Genomics Center [NCGC] U.S. Environmental Protection Agency [EPA] National Institutes of Environmental Health Sciences [NIEHS] National Toxicology Program [NTP] U.S. Food and Drug Administration [FDA] Tox21 Assay Overview: DNA repair pathways play a critical role in cellular homeostasis by repairing DNA damage induced by endogenous processes and xenobiotics. Isogenic chicken DT40 cell lines deficient in different DNA repair pathways can be used to identify genotoxic compounds and aid in characterizing the nature of the DNA damage induced. Two DNA repair-deficient cell lines with disrupted genes, Rad54/Ku70 or Rev3, were used to screen the Tox21 10K compound library. Possible genotoxicity was based on the presence of a significant increase in cytotoxicity in one or more of the DNA repair-deficient cell lines compared to that observed in the parental DNA repair-proficient cell line. CellTiter Glo viability assay (Promega, Madison, WI) was used to measure cell viability in these cells after compound treatment. This assay includes the data from the wild type cell line.\nTox21 Assay Protocol Summary: 300 DT40 wild type cells in 5 uL/well were dispensed into white, solid-bottom 1536-well plates using a Multidrop Combi (ThermoFisher Scientific, Waltham, MA) dispenser. After the assay plates were incubated at 37 C/5% CO2 for approximately 0.5 hour, 23 nL of compounds dissolved in DMSO, positive controls or DMSO only was transferred into the assay plate by a pintool work station (Kalypsys, San Diego, CA). The assay plates were incubated at 37 C/5% CO2 for 40 hours. After 5 uL per well of CellTiter-Glo reagent was added into each well of the assay plates, the plates were incubated for 30 min at room temperature and the luminescence intensity of the plates was measured using a ViewLux (PerkinElmer, Shelton, CT) plate reader.", "values": [
      {"smiles": "CCCCCON=O", "Potency": "inactive"},
      {"smiles": "O=C(Nc1ccc(F)cc1F)c1cccnc1Oc1cccc(C(F)(F)F)c1", "Potency": "inactive"},
      {"smiles": "[O]=[Cr](=[O])([OH])[O][Cr](=[O])(=[O])[OH]", "Potency": "21.1 µM (active) [middle of 4 runs]"},
      {"smiles": "CNC(C)(C)Cc1ccccc1", "Potency": "inactive"},
      {"smiles": "CC(=O)O.CC(=O)O.CC(=O)O.CC(=O)O.CC(=O)O.CC(=O)O.CC(=O)O.O.O.[Cr].[Cr].[Cr]", "Potency": "inactive"},
      {"smiles": "CNC(=O)O/N=C(\\C)C(C)S(C)(=O)=O", "note": "(stereo not given)", "Potency": "inactive"},
      {"smiles": "CC(=O)[O][Sn]([c]1ccccc1)([c]1ccccc1)[c]1ccccc1", "Potency": "0.122 µM (active)"},
      {"smiles": "Cc1cnc2c(C(=O)O)c(Cl)ccc2c1", "Potency": "inactive"},
      {"smiles": "CC(=O)[O][Pb]([c]1ccccc1)([c]1ccccc1)[c]1ccccc1", "Potency": "0.154 µM (active)"},
      {"smiles": "CC(C)[C@@H](Nc1ccc(C(F)(F)F)cc1Cl)C(=O)OC(C#N)c1cccc(Oc2ccccc2)c1", "note": "(stereo not given in full)", "Potency": "inactive"},
      {"smiles": "N#Cc1sc2c(=O)c3ccccc3c(=O)c=2sc1C#N", "Potency": "1.37 µM (active)"},
      {"smiles": "C#CC1(O)CCCCC1", "Potency": "inactive"},
      {"smiles": "Clc1c(Cl)c(Cl)c(Cl)c(Cl)c1Cl", "activity change, negative = cytotoxicity": "20.8% [at 8.52 µM]"},
      {"smiles": "C=CCOC(=O)c1ccccc1N", "Potency": "inactive"},
      {"smiles": "C[N+]1(C)[C@@H]2CC[C@H]1CC(OC(=O)C(CO)c1ccccc1)C2", "note": "(stereo not given in full)", "Potency": "inactive"},
      {"smiles": "Cc1c([N+](=O)[O-])cc2c(c1[N+](=O)[O-])C(C)(C)CC2(C)C", "Potency": "inactive"},
      {"smiles": "C=CC(=O)[O][Sn]([CH2]CCC)([CH2]CCC)[CH2]CCC", "Potency": "0.864 µM (active)"},
      {"smiles": "CCN1CCC2(CC1)COc1cc3c(cc12)N(C(=O)c1ccc(-c2ccc(-c4nnc(C)o4)cc2C)cc1)CC3", "Potency": "1.26 µM (active)"},
      {"smiles": "CCN(CC)C(=S)S", "Potency": "2.66 µM (active) and 5.42 µM (active) and 433 nM (active)"},
      {"smiles": "O=[N+]([O-])c1ccc(Cl)c(Cl)c1Cl", "Potency": "inactive"},
      {"smiles": "CCC(C)Nc1c([N+](=O)[O-])cc(C(C)(C)C)cc1[N+](=O)[O-]", "note": "(stereo not given)", "Potency": "inactive"},
      {"smiles": "CN1[C@@H]2CC[C@H]1CC(O)C2", "note": "(stereo not given in full)", "Potency": "inactive"},
      {"smiles": "NC(=O)C(Cl)Cl", "Potency": "inactive"},
      {"smiles": "CSC1=N[C@@](C)(c2ccccc2)C(=O)N1Nc1ccccc1", "Potency": "1.54 µM (active)"},
      {"smiles": "CCN(CC)CCN1C(=O)CN=C(c2ccccc2F)c2cc(Cl)ccc21", "Potency": "6.68 µM (active)"},
      {"smiles": "CN", "Potency": "inactive"},
      {"smiles": "O=C1C(Cl)=C(Cl)C(=O)C(Cl)=C1Cl", "Potency": "13.6 µM (active) and 9.69 µM (active)"},
      {"smiles": "S=C=NCCc1ccccc1", "Potency": "inactive"},
      {"smiles": "N#CSCc1ccccc1", "Potency": "inactive"},
      {"smiles": "O=[N+]([O-])c1ccc(CCl)cc1", "Potency": "inactive"},
      {"smiles": "COc1ccc(Cc2nccc3cc(OC)c(OC)cc23)cc1OC", "Potency": "4.03 µM (active)"},
      {"smiles": "ClC1(Cl)C2(Cl)C3(Cl)C4(Cl)C(Cl)(Cl)C5(Cl)C3(Cl)C1(Cl)C5(Cl)C24Cl", "note": "(stereo not given)", "Potency": "inactive"},
      {"smiles": "CC(C)=CCN1CC[C@@]2(C)c3cc(O)ccc3C[C@@H]1[C@@H]2C", "Potency": "19 µM (active)"},
      {"smiles": "C#CCC1=C(C)C(OC(=O)C2C(C=C(C)C)C2(C)C)CC1=O", "note": "(stereo not given)", "Potency": "19.2 µM (active)"},
      {"smiles": "COC(=O)N(OC)c1ccccc1COc1ccn(-c2ccc(Cl)cc2)n1", "Potency": "0.193 µM (active)"},
      {"smiles": "Cc1nn(-c2cc(NS(C)(=O)=O)c(Cl)cc2Cl)c(=O)n1C(F)F", "Potency": "inactive"},
      {"smiles": "CCc1cccc(C)c1N(C(=O)CCl)[C@@H](C)COC", "Potency": "13.7 µM (active)"},
      {"smiles": "ClC1=C(Cl)[C@]2(Cl)[C@H]3[C@H]([C@@H]4C=C[C@H]3C4)[C@@]1(Cl)C2(Cl)Cl", "Potency": "inactive"},
      {"smiles": "O=C1C2(Cl)C3(Cl)C4(Cl)C(Cl)(Cl)C5(Cl)C3(Cl)C1(Cl)C5(Cl)C24Cl", "note": "(stereo not given)", "Potency": "30.1 µM (active) and 29.3 µM (active)"},
      {"smiles": "CCCCC/C=C\\C/C=C\\C/C=C\\C/C=C\\CCCC(=O)NCC(=O)O", "activity change, negative = cytotoxicity": "16.5% [at 8.52 µM]"}
    ]}
  ]
}
